# Source: PubChem BioAssay AID1671192 (National Center for Advancing Translational Sciences (NCATS), 2021)
# Results filed as inconclusive are left out. Calls of active or inactive are those of the source. Calls come from the whole dose curve; as a rule, active = well fitted curve in the direction sought with a large enough effect; inconclusive = small, poorly fitted or top-dose-only effect, or another doubt; inactive = no such curve, though single readings can be large or run the other way.
# Biological target: Polyunsaturated fatty acid lipoxygenase ALOX15 (Homo sapiens) (UniProt P16050)
# Sequence (P16050 whole entry, looked up): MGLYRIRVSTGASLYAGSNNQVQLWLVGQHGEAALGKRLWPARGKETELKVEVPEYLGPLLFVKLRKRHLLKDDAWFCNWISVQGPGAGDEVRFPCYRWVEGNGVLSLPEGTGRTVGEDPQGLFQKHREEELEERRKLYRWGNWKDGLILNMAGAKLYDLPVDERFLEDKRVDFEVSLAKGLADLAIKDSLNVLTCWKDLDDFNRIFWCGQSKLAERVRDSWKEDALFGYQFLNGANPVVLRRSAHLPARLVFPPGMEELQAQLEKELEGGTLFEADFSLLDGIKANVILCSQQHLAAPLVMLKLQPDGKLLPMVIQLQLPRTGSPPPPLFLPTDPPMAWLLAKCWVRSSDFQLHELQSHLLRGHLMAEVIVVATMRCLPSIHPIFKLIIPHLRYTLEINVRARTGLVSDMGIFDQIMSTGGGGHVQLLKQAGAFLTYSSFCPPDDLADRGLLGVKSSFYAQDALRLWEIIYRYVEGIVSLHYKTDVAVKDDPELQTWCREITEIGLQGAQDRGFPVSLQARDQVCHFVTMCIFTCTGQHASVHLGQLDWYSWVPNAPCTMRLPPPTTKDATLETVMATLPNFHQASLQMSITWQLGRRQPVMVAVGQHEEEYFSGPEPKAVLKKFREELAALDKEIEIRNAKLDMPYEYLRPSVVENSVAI
# Experiment: Counterscreen qHTS for inhibitors of human arachidonate 12S-lipoxygenase (ALOX12): ALOX15 Assay
# Procedure, shortened: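 Purified human ALOX15 (15hLO-1) at 40 nM in 25 mM HEPES, 0.01% Triton X-100, pH 7.5, preincubated with compound 15 min at RT. Then 50 uM arachidonic acid for 30 min; hydroperoxide detected by Fe-xylenol orange as the 573/405 nm absorbance ratio.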
row,Structure (SMILES),outcome
1,O=C1NCc2ccccc2CC12CCCN2Cc1ccc(Cl)cc1 (stereo not drawn),inactive
2,O=C1NCc2ccccc2CC12CCN(Cc1cccc(F)c1F)CC2,inactive
3,Cc1ccc(CN2CCC3(CC2)Cc2ccccc2CNC3=O)cc1C,inactive
4,CN1CC(=O)N(C2CCCNC2)Cc2c(NCC3CCCCCC3)ncnc21 (stereo not drawn),inactive
5,COc1ccc(CNc2ncnc3c2CN(C2CCCNCC2)C(=O)CN3C)cc1 (stereo not drawn),inactive
6,CCOc1ccccc1CN1CCCCC12Cc1ccccc1CNC2=O (stereo not drawn),inactive
7,N#Cc1ccc(CN2CCn3c(nn(-c4cccc(Cl)c4)c3=O)C2)cc1,inactive
8,Cc1cc(C)c(CN2CCC3(Cc4ccccc4CNC3=O)C2)c(C)c1 (stereo not drawn),inactive
